Several values for one entry are separate records, joined by “and”; a condition that tells them apart may be missing. Identical values can stand only once. Among all 390,000 compounds or so, about 4,000 (1%) were called active. Inconclusive results (about 7%) are left out. Calls follow the shape of the dose curve; as a rule, active = well fitted inhibition curve with a large enough effect; inconclusive = small, poorly fitted or top-dose-only effect, or another doubt; inactive = no such curve, though single readings can be large or run the other way. What follows is part of a selection rich in actives, with near analogues and random picks from the rest. Entries that show only a call come without a potency.
Potency is read from the fitted curve at half-maximal effect.

For the assay, the target named is DNA polymerase iota (Homo sapiens) (UniProt Q9UNA4). Nature of the assay: qHTS for Inhibitors of Polymerase Iota. The following applies: Pol iota fluorescent replication assay, 10 min; series mostly up to 115 µM. The method in brief: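 Pol iota at 10 nM preincubated 15 min with compounds at room temperature; reaction started with fluorescent substrate, 50 nM final. Fluorescence read kinetically at 0 and 10 min; buffer-only wells as negative control.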
DNA polymerase iota (Homo sapiens), sequence (Q9UNA4 whole entry, looked up): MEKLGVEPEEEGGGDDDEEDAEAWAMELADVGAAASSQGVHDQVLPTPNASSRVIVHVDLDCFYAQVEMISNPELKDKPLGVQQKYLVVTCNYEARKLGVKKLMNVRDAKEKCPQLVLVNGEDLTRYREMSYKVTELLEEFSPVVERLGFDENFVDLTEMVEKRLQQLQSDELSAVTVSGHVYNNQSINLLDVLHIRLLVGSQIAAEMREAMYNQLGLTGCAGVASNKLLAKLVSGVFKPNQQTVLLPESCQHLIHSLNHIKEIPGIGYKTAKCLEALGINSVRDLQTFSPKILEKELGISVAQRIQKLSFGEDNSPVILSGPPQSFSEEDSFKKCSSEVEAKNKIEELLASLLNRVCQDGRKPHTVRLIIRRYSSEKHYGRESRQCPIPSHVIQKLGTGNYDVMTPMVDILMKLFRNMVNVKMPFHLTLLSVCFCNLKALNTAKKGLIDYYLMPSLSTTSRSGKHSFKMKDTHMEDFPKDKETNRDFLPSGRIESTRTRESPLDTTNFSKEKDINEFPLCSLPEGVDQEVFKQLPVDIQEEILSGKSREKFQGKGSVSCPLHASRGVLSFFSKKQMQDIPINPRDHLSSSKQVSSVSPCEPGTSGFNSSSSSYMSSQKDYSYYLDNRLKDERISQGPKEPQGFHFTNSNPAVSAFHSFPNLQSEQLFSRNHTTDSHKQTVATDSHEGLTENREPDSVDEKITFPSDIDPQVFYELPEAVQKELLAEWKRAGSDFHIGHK
(In general: In qHTS, concentration-response curves come from the screen itself.)
Take `CC1CCCN(c2nc3c(S(=O)(=O)c4ccc(C(C)C)cc4)nnn3c3ccsc23)C1` (stereo not drawn): the Potency result is “inactive”.
As for `CCN1CCN(C(c2ccc(C)cc2)c2c(O)cc(C)n(Cc3ccco3)c2=O)CC1` (stereo not drawn), the Potency result is “inactive”.
In the case of `CC(C)C(=O)Nc1c2c(nn1-c1ccccc1)CSC2`, the Potency entry was “inactive”.
For `CCOc1ccc(Nc2c(S(=O)(=O)c3ccccc3)cnc3ccccc23)cc1`, the Potency entry was “inactive”.
In the case of `CN(C)/C=C1/Nc2ccccc2C1=O` it was 28.2 µM (active); in that of `O=S(=O)(NCc1ccccc1)c1ccc(S(=O)(=O)N2CCCC2)cc1`, “inactive”; in that of `COc1ccccc1-c1cc2nc(C)c(CCC(=O)NC3CCCCC3)c(C)n2n1`, “inactive”.
For `Cc1ccc(Nc2nnc(-c3ccc(C)c(S(=O)(=O)N4CCCCC4)c3)c3ccccc23)cc1`, the Potency result is “inactive”.
As to `CC1=C(C)C(=O)OC(C(C)C2CCC3C4CC=C5CC(OC6OC(COC7OC(CO)C(O)C(O)C7O)C(O)C(O)C6O)CC(O)C5(C)C4CCC23C)C1` (stereo not drawn), the Potency entry was “inactive”.
Regarding `CCOC(=O)N1CCC(N2Cc3cccc(C(=O)Nc4ccc(S(=O)(=O)N(CC)CC)cc4)c3C2=O)CC1`, the Potency is 79.4 µM (active).
Regarding `COc1ccc(C2Sc3ccccc3NC3=C2C(=O)c2ccccc23)c(OC)c1OC` (stereo not drawn), the Potency result is “inactive”.
For `Cc1cc(C)c2nc(N3CCC(C(=O)NCCN4CCOCC4)CC3)sc2c1`, the Potency result was “inactive”.
In the case of `O=C(O)C1=C/C(=C/C=[N+]2c3cc(O)c(O[C@H]4OC(CO)[C@@H](O)[C@@H](O)[C@@H]4O)cc3C[C@@H]2C(=O)[O-])C[C@H](C(=O)O)N1` (stereo partly drawn), the Potency entry was “inactive”.
In the case of `CC(C)(C)n1c(=O)[nH]c2c(c1=O)CCC2` it was “inactive”.
Regarding `CN(CCOc1ccccc1)C(=O)c1cc(COc2c(F)cccc2F)on1`, the Potency result is “inactive”.
Next, `O=C(COC(=O)c1cccc(Br)c1)Nc1cccc2c1C(=O)c1ccccc1C2=O`: “inactive”; `Cc1cc[n+](C2CCCCC2)cc1`: “inactive”.
With `C[N+]1(CC(=O)c2cccs2)CCOCC1`, the Potency result was “inactive”.
As for `CCCS(=O)(=O)Nc1cccc(-c2cn3ccsc3n2)c1`, the Potency entry is “inactive”.
Next, `SCc1nc2ccc(Cl)cc2[nH]1`: “inactive”.
In the case of `COc1ccc(CNC(=O)CCC(=O)Nc2nnc(C(C)C)s2)cc1` it was “inactive”; in that of `O=C(NCCc1ccco1)c1ccc(OCc2cn3ccccc3n2)cc1`, 44.7 µM (active); in that of `CC(C)NC(=O)C1CCC(Cn2c(=O)c3sccc3n(Cc3ccc(F)cc3)c2=O)CC1` (stereo not drawn), “inactive”.
For `Cc1ccc(NC(=O)Cc2ccc(NC(=O)N3CCCCc4ccccc43)cc2)cc1`, the Potency entry was “inactive”.
Regarding `COCCNC(=O)Nc1ccc2nc(-c3ccco3)c(-c3ccco3)nc2c1`, the Potency is 2.82 µM (active).
For `C[N+](C)(CCCCCC[N+](C)(C)CCCN1C(=O)c2cccc3cccc(c23)C1=O)CCCN1C(=O)c2cccc3cccc(c23)C1=O`, the Potency was 2.24 µM (active) and 20 µM (active).
Next, `CCOc1ccc(NC(=O)C/C(C)=N/NC(=O)Cc2cccs2)cc1`: “inactive”.
Next, `CCn1c(C)c(C)c2cc(C(=O)NCCc3cc(OC)ccc3OC)ccc21`: “inactive”; `CCN(CC)CCNC(=O)CN1N=C(c2ccc(OC)cc2)CCC1=O`: “inactive”.
For `Fc1ccc(CN2CCc3nc(Nc4ccccc4)ncc3C2)cc1F`, the Potency entry is “inactive”.
With `CCOc1ccc(NC(=O)c2cc3c(=O)n(Cc4cccs4)ccc3nc2C)cc1`, the Potency entry was “inactive”.
As to `c1ccc(-c2cc(-c3nnc4sc(-c5ccccn5)nn34)[nH]n2)cc1`, the Potency is 25.1 µM (active).
As for `CCc1ccc(NC(=O)C2CCCN2S(=O)(=O)c2ccc3nc(-c4ccccc4)[nH]c3c2)cc1` (stereo not drawn), the Potency was 89.1 µM (active).
On to `Cn1c(=O)cc(OCC(=O)N2CCN(c3ccccc3)CC2)c2ccccc21`, for which the Potency result is “inactive”.
`CC(NC(=O)c1ccc(N2CCNCC2)c([N+](=O)[O-])c1)C12CC3CC(CC(C3)C1)C2` (stereo not drawn): the Potency result was “inactive”.
Regarding `CN(C)c1ccc(/C=c2\[nH]c(=O)/c(=C/c3ccc(N(C)C)cc3)[nH]c2=O)cc1`, the Potency result was “inactive”.
Regarding `COc1ccc2[nH]c(=O)c(CNc3ccc(C)c(C)c3)cc2c1`, the Potency entry was “inactive”.
Next, `Cc1ccc(CN(C(=O)c2ccccc2[N+](=O)[O-])c2ccccn2)cc1`: “inactive”.
Turning to `COc1ccc(S(=O)(=O)Nc2cccc3cccnc23)c(N)c1`, the Potency entry was “inactive”.
Next, `COc1cc(Cl)ccc1Nc1ncc(C(=O)N2CCN(c3ccccc3OC)CC2)c2ccccc12`: “inactive”; `C=C(C)C(=O)Nc1cccc(C2=NOC3(C2)C[C@H](C(N)=O)N(C(=O)C(c2ccccc2)c2ccccc2)C3)c1` (stereo partly drawn): 31.6 µM (active); `Cc1ccc(C)c(Nc2nnc(-c3ccc(C)c(S(=O)(=O)N4CCCCC4)c3)c3ccccc23)c1`: 89.1 µM (active).
In the case of `CCOC(=O)C/C(C)=N\Nc1ccc([N+](=O)[O-])cc1[N+](=O)[O-]` it was “inactive”.
For the molecule `C=C(C)C(=O)O[C@H]1C/C(C)=C\C(=O)/C=C(\C)[C@H](O)[C@@H]2OC(=O)C(=C)[C@@H]21`, the Potency is 35.5 µM (active).
Consider `O=C1CCCC(O)=C1N=Nc1ccc2ncsc2c1`, for which the Potency was 39.8 µM (active).
Consider `COc1ccc(CNC(=O)COC(=O)c2ccc(C)c(S(=O)(=O)N3CCOCC3)c2)cc1OC`, for which the Potency result was “inactive”.
Next, `COc1cccc(CNC(=O)c2ccc3c(Cl)c4c(nc3c2)CCCC4)c1`: 89.1 µM (active); `CCOC(=O)c1scc(-c2ccccc2)c1S(=O)(=O)Nc1ccccc1F`: “inactive”; `Cc1ccc(C(=O)OCC(=O)N2CC(C)CC(C)C2)cc1S(=O)(=O)N1CCCCC1` (stereo not drawn): “inactive”.
Regarding `CON(C)S(=O)(=O)c1ccc2c(c1)NC(=O)C1CCCN21` (stereo not drawn), the Potency is 22.4 µM (active).
Next, `O=[N+]([O-])c1ccc(N(CCO)Cc2ccccc2)c([N+](=O)[O-])c1`: “inactive”; `Nc1ncnc2nnsc12`: “inactive”.
Regarding `COc1ccc(N2CCN(S(=O)(=O)c3ccc4c(c3)NC(=O)C(C)C(=O)N4)CC2)cc1` (stereo not drawn), the Potency entry is “inactive”.
For the molecule `COc1cc(C(=O)NCCc2csc3nc(-c4ccccc4C)nn23)cc(OC)c1OC`, the Potency result was “inactive”.
In the case of `COC(=O)c1ccccc1NC(=O)Cn1c(=O)n(-c2cccc(C(F)(F)F)c2)c(=O)c2c(C)c(C)sc21` it was “inactive”; in that of `CCOCCCn1c(SCC(=O)Nc2ccc(CC)cc2)nc2ccccc2c1=O`, “inactive”.
As to `COc1ccc(NC(=O)COc2ccc(C(=O)OCC(=O)N(C)C3CCS(=O)(=O)C3)cc2OC)cc1` (stereo not drawn), the Potency result was “inactive”.
Regarding `CCC(=O)N1CCc2cc(S(=O)(=O)NC(CC(C)C)C(=O)NCCc3cccc(C)c3)ccc21` (stereo not drawn), the Potency result was “inactive”.
Regarding `COc1ccc(CCNC(=O)c2ccc3c(c2)sc2nc(-c4ccc(C)cc4)cn23)cc1OC`, the Potency entry was “inactive”.
In the case of `O=C1CC(c2ccccc2)CC2=C1C(c1ccco1)n1nc(C(F)(F)F)nc1N2` (stereo not drawn) it was “inactive”; in that of `COc1ccccc1NC(=O)C1=C(C)Nc2ncnn2C1c1sccc1C` (stereo not drawn), “inactive”.
For the molecule `O=S(=O)(Nc1cccc2cccnc12)c1cccc2cccnc12`, the Potency entry was “inactive”.
Consider `CCOc1ccc(Nc2oc(/C=C/c3ccc(F)cc3)nc2C#N)cc1`, for which the Potency result was “inactive”.
As for `CN(C)c1ccc(/C=C/c2c3ccccc3nc3ccccc23)cc1`, the Potency result is “inactive”.
In the case of `CCCSc1ncccc1C(=O)O` it was “inactive”; in that of `COc1ccc2c(c1)C=C(C(=O)NCc1cc(Br)ccc1OC)CO2`, “inactive”; in that of `Cc1ccc(C)c(N2CCN(C(=O)Cn3nc(C)c4sc5ccccc5c4c3=O)CC2)c1`, “inactive”.
`COc1ccccc1Nc1cc(C(=O)NCCCN(C)C2CCCCC2)c2ccccc2n1`: the Potency result is “inactive”.
For `COc1ccc(NC(=O)c2ccco2)cc1NC(=O)c1ccc(C#N)cc1F`, the Potency entry is “inactive”.
For `CCCC12CN3CC(C)(CN(C1)C3c1ccccc1Cl)C2=O` (stereo not drawn), the Potency result was “inactive”.
Next, `O=C(c1[nH]ncc1-c1ccc(Cl)cc1)C1CO1` (stereo not drawn): 56.2 µM (active); `CCc1nc2nc(C)cc(Nc3ccc(F)c(Cl)c3)n2n1`: “inactive”.
Next, `CCn1cc(C(=O)NCc2ccc(C)cc2)c(=O)c2cc(S(=O)(=O)N3CCc4ccccc4C3)ccc21`: “inactive”; `CN(Cc1ccccc1)C(=O)c1cc2c(=O)n(C)c3ccccc3c2s1`: “inactive”; `CCCOc1ccc(C2c3c(-c4ccccc4O)n[nH]c3C(=O)N2Cc2cccnc2)cc1` (stereo not drawn): “inactive”.
On to `CC(/C=C/C1(O)C(C)CC(=O)CC1(C)C)OC1OC(CO)C(O)C(O)C1O` (stereo not drawn), for which the Potency was 79.4 µM (active).
In the case of `Cc1ccccc1OCC(=O)Nc1c(C(=O)Nc2ccccc2F)oc2ccccc12` it was “inactive”; in that of `CCOc1ccccc1-c1cc(C(=O)N2CCOCC2)c2ccccc2n1`, “inactive”.
Consider `Cc1ccn2c(=O)nc(SCC(=O)NCc3ccc4c(c3)OCO4)nc2c1`, for which the Potency was 44.7 µM (active).
Next, `COc1cc2nc(C#Cc3nc4cc(OC)c(OC)cc4[nH]3)[nH]c2cc1OC`: “inactive”; `CSc1ccccc1-c1nnc(NC(=O)c2ccc3c(c2)OCCO3)o1`: “inactive”; `COc1cc2[nH]c(C)c(CCN3CCN(c4ccccc4)CC3)c2cc1OC`: “inactive”.
`c1ccc(CSc2nnc(-c3ccco3)c(-c3ccco3)n2)cc1`: the Potency is 7.94 µM (active).
Regarding `Cc1cc(C)c2sc(NC(=O)c3ccc(S(=O)(=O)N4CCCC4)cc3)nc2c1`, the Potency result was “inactive”.
Next, `CC(=O)c1cc(NC(=O)c2ccccc2)c(=O)oc1/C=C/N(C)C`: “inactive”; `Cc1ccc(NC(=O)Cn2nnc3sc4c(c3c2=O)CCC(C)C4)cc1` (stereo not drawn): “inactive”; `Cc1ccc2ncc(C(=O)Nc3ccc(OC(F)(F)F)cc3)c(=O)n2c1`: “inactive”.
In the case of `O=C(CCl)Nc1ccc(Sc2ccc(NC(=O)CCl)cc2)cc1` it was 39.8 µM (active); in that of `COc1ccc(CNC(=O)Cn2nnc(-c3ccc(S(C)(=O)=O)cc3)n2)cc1`, “inactive”.
Next, `CCOc1ccc(NC(=O)COc2ccc(C(=O)N3CCC(C(N)=O)CC3)cc2OC)cc1`: “inactive”; `COc1ccc(Nc2cc(C(=O)NCCCN(C)c3ccccc3)c3ccccc3n2)c(OC)c1`: “inactive”.
As to `COc1ccc(-c2nc(SCC(=O)N3CCOCC3)n[nH]2)cc1`, the Potency result is “inactive”.
Regarding `CC(CNC(=O)c1ccc(N)cc1)NC(=O)c1ccc(N)cc1` (stereo not drawn), the Potency result is “inactive”.
With `CCOC(=O)CC1C(=O)NCCN1c1nc2c(C)cccn2c(=O)c1/C=C1\SC(=S)N(C(C)CC)C1=O` (stereo not drawn), the Potency was 39.8 µM (active).
For `O=C1O/C(=C\c2ccc(O)cc2)C(O)=C1c1ccc(O)cc1`, the Potency result is “inactive”.
As for `Cc1ccc(S(=O)(=O)N(C)C)cc1NC(=O)C1Cc2ccccc2CN1C(=O)c1ccco1` (stereo not drawn), the Potency was 22.4 µM (active).
With `Cc1cccc(CCNC(=O)c2ccc3c(c2)nc2n3CCC(C)C2)c1` (stereo not drawn), the Potency entry is “inactive”.
`COc1cccc(CNC(=O)CN2C(=O)CCc3cc(S(=O)(=O)N4CCOCC4)ccc32)c1`: the Potency result is “inactive”.

For the origin of these results see PubChem BioAssay AID588590 (National Center for Advancing Translational Sciences (NCATS), 2011).
